According to PubChem BioAssay (EPA / NIEHS):
Activity calls are given as the source filed them. How the source made its calls: active means hit-call score of the fitted dose curve at least 0.9, where 1 is the maximum; inactive means score below 0.9.

Assay: ATG_M_32_CIS: Attagene CIS-FACTORIAL HepG2 Assay for M32 Transcription Factor (Internal Marker) (AID 2282949);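 further: background control marker of the multiplexed CIS panel rather than a real target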
Settings: HepG2 Attagene cis-factorial M32 reporter, mRNA; actives raise or lower the signal
Protocol: ATG_CIS is a cell-based, multiplexed-readout assay that uses HepG2, a human liver cell line, with measurements taken at 24 hours after chemical dosing in a 24-well plate.ATG_M_32_CIS is one of 52 assay component(s) measured or calculated from the ATG_CIS assay. It is designed to make measurements of mRNA induction, a form of inducible reporter, as detected with fluorescence intensity signals by Reverse transcription polymerase chain reaction (RT-PCR) and Capillary electrophoresis technology.Data from the assay component ATG_M_32_CIS was analyzed into 1 assay endpoint. This assay endpoint, ATG_M_32_CIS, was analyzed with bidirectional fitting relative to DMSO as the negative control and baseline of activity. Using a type of inducible reporter, measures of mRNA for gain or loss-of-signal activity can be used to understand the background control at the transcription factor-level as they relate to the gene . Furthermore, this assay endpoint can be referred to as a secondary readout, because this assay has produced multiple assay endpoints where this one serves a background control function. To generalize the intended target to other relatable targets, this assay endpoint is annotated to the background measurement intended target family, where the subfamily is internal marker.
Human liver HepG2 cells are transiently transfected with multiple reporter transcription units (MRTUs) in 6-well plates using FuGene 6 reagent (Roche; 3 ml FuGene/1 mg DNA). The MRTU constructs are regulated by a cis-regulating element (promoter). […] A major difference between the CIS and TRANS system is that in CIS activities of endogenous TFs are measured, whereas the TRANS assay evaluates changes in activities of exogenous, chimeric NR-Gal4 proteins. […] At the end of 24 hour incubation, total RNA was isolated using TriZol reagent (Invitrogen). The isolated RNA is then reverse-transcribed using oligo(dT) primer and Mo-MLV reverse transcriptase (Invitrogen) with DNAse I (Ambion) treatment for 30 min. The one-tenth of the produced cDNA was amplified by PCR using Taq DNA polymerase (Invitrogen) and two reporter sequence-specific primers. The PCR products were fluorescently labeled by primer extension with 6-arboxyfluorescein (6-FAM) 5'-labeled reporter sequence-specific primer (2 min at 95 C, 20 s at 68 C and 10 min at 72 C) and these products were digested with 5U of HpaI (New England Biolabs) for 2h at 37 C. The fragments were purified using Qiaquick PCR columns (Qiagen), analyzed on an ABI 3130xL genetic analyzer (Applied Biosystems) with peak positions identified by using a set of X-rhodamine (ROX)-labeled MapMarker1000 molecular weight standards (BioVentures). The raw capillary electrophoresis data was processed using Attagraph software (Attagene).

SMILES	outcome	AC50
CC1(C)CCC(Cc2ccc(Cl)cc2)C1(O)Cn1cncn1 (stereo not given)	inactive	–
CCCCCCCCc1ccc(O)cc1	inactive	–
NC(=O)O	inactive	–
O=C(O)Cc1ccccc1	inactive	–
C[C@@H](Oc1ccc(Cl)cc1Cl)C(=O)O	inactive	–
COC[C@H](C)N(C(=O)CCl)c1c(C)csc1C	inactive	–
ClCCBr	inactive	–
COc1ccccc1OC	inactive	–
c1ccc(N=NNc2ccccc2)cc1	inactive	–
COP(=S)(OC)Oc1ccc(Sc2ccc(OP(=S)(OC)OC)cc2)cc1	inactive	–
C[C@]12CC[C@H](O)CC1=CC[C@@H]1[C@@H]2CC[C@]2(C)C(=O)CC[C@@H]12	inactive	–
CCC(=O)c1ccccc1	inactive	–
COC(=O)c1sccc1S(=O)(=O)NC(=O)Nc1nc(C)nc(OC)n1	inactive	–
OCC(O)CCl (stereo not given)	inactive	–
C1CCC(NC2CCCCC2)CC1	inactive	–
C[C@]12CCC(=O)C[C@@H]1CC[C@@H]1[C@@H]2CC[C@]2(C)[C@@H](O)CC[C@@H]12	inactive	–
O=c1[nH]c(=O)[nH]c(=O)[nH]1	inactive	–
Clc1ccc(COC(Cn2ccnc2)c2ccc(Cl)cc2Cl)cc1 (stereo not given)	inactive	–
O=CC=O	inactive	–
Cc1ccccc1C(=O)Nc1cccc(OC(C)C)c1	inactive	–

SMILES	outcome	AC50
COc1cc(OC)nc(NC(=O)NS(=O)(=O)c2ncccc2C(=O)N(C)C)n1	inactive	–
CCN(CC)C(=O)Cl	inactive	–
O=C(Cl)c1ccc(Cl)cc1	inactive	–
CC(C)(c1ccc(OCC2CO2)cc1)c1ccc(OCC2CO2)cc1 (stereo not given)	inactive	–
CCOP(=S)(OCC)SCSP(=S)(OCC)OCC	inactive	–
ClCc1ccccn1	inactive	–
Nc1ccc(Cl)cc1C(=O)c1ccccc1	inactive	–
COc1cc2c(cc1OC)[C@@]13CCN4CC5=CCO[C@H]6CC(=O)N2[C@H]1[C@H]6[C@H]5C[C@H]43	inactive	–
O=C1CCCN1	inactive	–
CCN1CCC2(CC1)COc1cc3c(cc12)N(C(=O)c1ccc(-c2ccc(-c4nnc(C)o4)cc2C)cc1)CC3	inactive	–
C=CC(=O)OCCCCCC(C)C	inactive	–
[O-][Cl+2]([O-])O	inactive	–
C=C(C)C#N	inactive	–
NNC(=S)NN	inactive	–
CCOC(=O)CP(=O)(OCC)OCC	inactive	–
CCSC(C)CC1CC(=O)C(C(CC)=NOC/C=C/Cl)=C(O)C1 (stereo not given)	inactive	–
CC(C)(c1ccccc1)c1ccc(O)c(C(C)(C)c2ccccc2)c1	inactive	–
CCOC(=O)/C=C(C)/C=C/C[C@@H](C)CCCC(C)C	–	157 µM (active)
CC(=[OH+])/C=C(/C)[O-].CC(=[OH+])/C=C(/C)[O-].CC(=[OH+])/C=C(/C)[O-].[Fe]	inactive	–
CC(C)c1cccc(C(C)C)c1O	inactive	–
